This is a sample that favours compounds with a hit; in the whole collection about 13% have one here.
AID923 – qHTS Assay for Allosteric/Competitive Inhibitors of Caspase-1: Spectroscopic Profiling in AFC Spectral Region. AID 923, 2007. Potency, µM (doses to about 57.5 µM), without a hit: top-dose fluorescence increase, most hits filed as activators. 75,000 compounds, 1.1% hits. compound fluorescence, AFC spectral region (405/520 nm); note: potency is the fitted concentration of half-maximal effect; 0% is about no effect
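Compound autofluorescence profiled at 405 nm ex/520 nm em during kinetic caspase 1 run (50 nM enzyme, 5 uM Ac-WEHD-AFC, HEPES pH 7.5, 10 mM DTT). Titration up to 57 uM; baseline from regression intercept, normalized to AFC standard curve.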
HADH2 inh – blocks human hydroxyacyl-CoA dehydrogenase type II; AID 886; recombinant HADH2, NADH fluorescence, beta-hydroxybutyryl-CoA; Q99714; 73,000 compounds, 3.4% hits; Potency, µM (series often up to 57.1 µM), inactives show top-dose activity change, negative = inhibition, hits mostly inhibitors; note: potency is the fitted concentration of half-maximal effect; % is set by controls: 0 for no effect and ±100 for the full control effect; nearly all actives have a fitted effect of over 60% in size
Target sequence (Q99714 whole entry, looked up, one chain of several): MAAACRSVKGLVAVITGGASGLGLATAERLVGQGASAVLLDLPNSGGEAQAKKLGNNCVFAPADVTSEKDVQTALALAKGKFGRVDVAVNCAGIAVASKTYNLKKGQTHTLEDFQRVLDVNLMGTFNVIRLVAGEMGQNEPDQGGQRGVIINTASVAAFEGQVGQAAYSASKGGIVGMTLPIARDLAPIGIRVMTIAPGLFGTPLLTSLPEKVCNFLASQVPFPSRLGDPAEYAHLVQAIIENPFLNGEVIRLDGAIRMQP
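20 nM HADH2 + cpd, 15 min RT; add 1 mM NAD+/90 uM beta-hydroxybutyryl-CoA; kinetic fluorescence 360/450 nm, 4 min. Tris-HCl pH 9.0, 0.01% Tween-20.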
4MU fluor – compounds fluorescent in 4-MU spectral region | compound autofluorescence, 340/450 nm, 4-MU equivalents; stronger effect = higher value | max dye-equivalent concentration, M | 59,000 compounds, 11% hits | AID 589; in the data active = max dye-equivalent concentration above about 10 nM; inconclusive = mostly about 1.1 nM to 9.6 nM
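Compounds in 100 mM Tris, pH 8.0, incubated 15 min at room temperature, then fluorescence read at 340 nm excitation/450 nm emission. Signal converted to 4-MU dye-equivalent concentration using an on-plate six-point 4-MU standard curve.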
HSD17B inh – inhibitors of human HSD17B10 dehydrogenase. 75,000 compounds, 7.6% hits. Potency, µM (series often up to 57.1 µM), for inactives: at the top dose activity change, negative = inhibition, most hits filed as inhibitors. Q99714. recombinant HSD17B10, NADH fluorescence kinetic;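 note: the protocol describes HADH2 (HSD17B10) and not the HSD17B4 of the title; potency is the fitted concentration of half-maximal effect; % is set by controls: 0 for no effect and ±100 for the full control effect; nearly all actives have a fitted effect of over 70% in size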
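Activity followed as NADH fluorescence increase (ex 360, em 450 nm) every 30 seconds for 4 min, using final 90 uM beta-hydroxybutyryl CoA and 1 mM NAD+. Recombinant His-tagged enzyme, 20 nM, pH 9.0 Tris buffer, 15 min compound preincubation.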
A350 autofl – compounds fluorescent in Alexa 350 spectral region; Compound autofluorescence, 340/450 nm, Alexa 350 dye-equivalents; stronger effect = higher value; 59,000 compounds, 11% hits; max dye-equivalent concentration, M; in the data active = max dye-equivalent concentration above about 10 nM; inconclusive = mostly about 1.1 nM to 9.6 nM
The depositor's hits bear a star; [ ] = dose if it differs, or a comment. Unless noted, calls come from the whole dose curve; as a rule, active = well fitted curve in the direction sought with a large enough effect; inconclusive = small, poorly fitted or top-dose-only effect, or another doubt; inactive = no such curve, though single readings can be large; an effect the other way counts as inactive or inconclusive.

Screening Cn1c(C(=O)NCCN2CCCCCC2)cc2c(=O)n(C)c3ccccc3c21 returned AID923 0.0%, HADH2 inh inconclusive and HSD17B inh 31.6µM*.
Screening O=C(CN1c2cccc3cccc(c23)S1(=O)=O)NCc1ccc2c(c1)OCO2 returned AID923 2.8%, HADH2 inh inconclusive and HSD17B inh inconclusive.
CC1CCN(CCCNC(=O)c2cc3c(=O)n(C)c4ccccc4c3n2C)CC1 was read as AID923 0.7%, HADH2 inh 0.7% and HSD17B inh 31.6µM*.
Screening COC(=O)c1c(C)cc(C)n2c1nc1ccccc12 returned AID923 16.1%, HADH2 inh 10.8%, 4MU fluor 1.64e-07M*, HSD17B inh 20µM* and A350 autofl 1.45e-07M*.
`CN1CSC2=C(C#N)C(c3cccc(OCc4ccccc4)c3)CC(=O)N2C1` (configuration not stated) gave AID923 3.2%, HADH2 inh 1.26µM* and HSD17B inh 25.1µM*.
For Cc1cc2c(c(=O)o1)[C@H](O)[C@H]1O[C@@H]1C2=O the results were AID923 -1.2%[11.5 µM], HADH2 inh 3.16µM* and HSD17B inh -12.4%[11.4 µM].
Cc1c(NC(=O)COC(=O)c2cc3c4ccccc4n(C)c3s2)c(=O)n(-c2ccccc2)n1C was read as AID923 -3.5%, HADH2 inh inconclusive, 4MU fluor 5.65e-08M*, HSD17B inh 15.8µM* and A350 autofl 5.61e-08M*.
For CCc1cc(C(=O)Cc2nc3ccccc3[nH]2)c(O)cc1O the results were AID923 -0.7%, HADH2 inh -27.6%, 4MU fluor 2.22e-07M*, HSD17B inh 31.6µM* and A350 autofl 2.7e-07M*.
For COc1cc(NC(=O)CN2c3cccc4cccc(c34)S2(=O)=O)cc(OC)c1OC the results were AID923 -2.5%, HADH2 inh 78.3%, 4MU fluor 8.29e-08M*, HSD17B inh inconclusive and A350 autofl 1e-07M*.
`c1ccc(Cc2nn3c(Cn4nnc5ccccc54)nnc3s2)cc1` gave AID923 3.2%, HADH2 inh 3.16µM*, 4MU fluor 1.35e-08M*, HSD17B inh -29.2% and A350 autofl 1.57e-08M*.
Screening CC(=O)OC[C@@H]1O[C@H](C/C=N\O[C@@H](C)c2cn([C@H]3COC[C@H]3O)nn2)C=C[C@@H]1OC(C)=O returned AID923 3.1%[11.5 µM], HADH2 inh -2.6%[11.4 µM] and HSD17B inh 2.6%[11.4 µM].
`Cc1ccc(S(=O)(=O)N[C@H]2COC(=O)C/C=C\[C@@H](C)[C@H](NS(=O)(=O)c3ccc(C)cc3)COC(=O)C/C=C\[C@H]2C)cc1` gave AID923 0.0%[11.5 µM], HADH2 inh 7.7%[11.4 µM] and HSD17B inh -4.5%[11.4 µM].
Screening COc1ccc2sc(NC(=O)c3ccco3)nc2c1 returned AID923 1.7%, HADH2 inh -19.7%, 4MU fluor inactive, HSD17B inh -12.4% and A350 autofl inactive.
`CCN(CC)Cc1c(O)ccc2c(C)c(CC(=O)OC)c(=O)oc12` gave 4MU fluor 1.08e-05M* and A350 autofl 1.21e-05M*.
Screening CN(C)C(=O)c1ccc(-c2cncnc2NCCN2CCOCC2)cc1 returned AID923 0.4%, HADH2 inh -27.7%, 4MU fluor inactive, HSD17B inh 6.9% and A350 autofl inactive.
For O=C1c2ccccc2S(=O)(=O)N1CC(O)Cn1ccc2ccccc21 (configuration not stated) the results were AID923 0.5%, HADH2 inh 12.5%, 4MU fluor inactive, HSD17B inh 6.9% and A350 autofl inactive.
`CCOC(=O)c1ccc(N2CSC3=C(C#N)C(c4cccs4)CC(=O)N3C2)cc1` (configuration not stated) gave AID923 1.5%, HADH2 inh 5.01µM* and HSD17B inh -8.8%.
`Cn1c(-c2cccc(Br)c2)cnc1NCc1cccnc1` gave AID923 -0.5%, HADH2 inh -9.1%, 4MU fluor inactive, HSD17B inh 0.2% and A350 autofl inactive.
For COc1cccc(Nc2ncc3ncc(=O)n(C)c3n2)c1 the results were AID923 3.7%, HADH2 inh 6.9%, 4MU fluor inactive, HSD17B inh 7.8% and A350 autofl inactive.
For Cn1c(C(=O)NCCCN2CCOCC2)cc2c(=O)n(C)c3ccccc3c21 the results were AID923 -1.3%, HADH2 inh inconclusive and HSD17B inh 7.94µM*.
COC(=O)C1=C(C)NC(C)=C(C(=O)OC(C)C)[C@H]1c1cccc2nonc12 was read as AID923 -1.5%[25.7 µM], HADH2 inh 14.2%[25.6 µM], 4MU fluor inactive, HSD17B inh -1.6%[25.6 µM] and A350 autofl inactive.
Screening CN(C)c1ccc(-c2nnn(CC(=O)N3c4ccccc4CCc4ccccc43)n2)cc1 returned AID923 0.2%, HADH2 inh 31.6µM*, 4MU fluor inactive, HSD17B inh 25.1µM* and A350 autofl inconclusive.
`CN(C)[C@H]1C(=O)C(C(=O)NCN2CCCC2)=C(O)[C@]2(O)C(=O)C3=C(O)c4c(O)cccc4[C@](C)(O)[C@H]3C[C@H]12` gave AID923 -1.1%[11.5 µM], HADH2 inh 3.98µM*, 4MU fluor inactive, HSD17B inh 3.98µM* and A350 autofl inconclusive.
For C=C(C)COc1ccc2c(C)c(C)c(=O)oc2c1OCC(=C)C the results were AID923 -1.0%, HADH2 inh -26.2%, 4MU fluor inconclusive, HSD17B inh 31.6µM* and A350 autofl inconclusive.
For COc1ccccc1-c1cncnc1NCCN1CCOCC1 the results were AID923 -2.3%, HADH2 inh inconclusive, 4MU fluor inactive, HSD17B inh -2.1% and A350 autofl inactive.
For Brc1ccccc1-c1nnc2sc(Cc3ccccc3)nn12 the results were AID923 -1.3%, HADH2 inh 6.6%, 4MU fluor inactive, HSD17B inh -2.1% and A350 autofl inactive.
For COc1cc2nc(NCCN3CCOCC3)n3nc(-c4ccccc4)nc3c2cc1OC the results were AID923 -1.2%, HADH2 inh 10.8%, 4MU fluor inactive, HSD17B inh -10.2% and A350 autofl inactive.
Screening CCC1(C)Cc2nc3sc(C(=O)O)c(N)c3cc2CO1 (configuration not stated) returned AID923 7.8%, HADH2 inh -21.1%, 4MU fluor 3.25e-08M*, HSD17B inh inconclusive and A350 autofl 4.2e-08M*.
For Cc1c(NC(=O)COC(=O)C2CC3C=CC2C3)c(=O)n(-c2ccccc2)n1C (configuration not stated) the results were AID923 -1.5%, HADH2 inh 6.5%, 4MU fluor inactive, HSD17B inh 8.8% and A350 autofl inactive.
For CCc1ccc(N2CSC3=C(C#N)C(c4cccs4)CC(=O)N3C2)cc1 (configuration not stated) the results were AID923 2.3%, HADH2 inh inconclusive, 4MU fluor inactive, HSD17B inh 25.1µM* and A350 autofl inconclusive.
Cc1cc2c(c(=O)o1)[C@@H](O)[C@H]1O[C@@H]1C2=O was read as AID923 -0.2%[11.5 µM], HADH2 inh 3.16µM* and HSD17B inh -8.7%[11.4 µM].
